Bioassay records from PubChem BioAssay.
VP16 counter = counter-screen for ROR gamma inhibitors: Gal4-VP16 reporter; Drosophila S2 Gal4-VP16 UAS-luciferase, luminescence, 20 h; Potency, µM (series often up to 53.6 µM), inactives show at the highest dose activity, negative = inhibition, most hits filed as inhibitors; 310,000 compounds, 3.5% hits;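 further: Gal4-VP16 expression switched on by copper sulfate through the metallothionein promoter; potency means the concentration at half of the fitted maximal effect; nearly all actives have a fitted effect of over 50% in size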
TDP1 cell CPT = growth inhibition of DT40 Tdp1-/-;hTDP1 cells with camptothecin (screen for TDP1 inhibitors) | chicken DT40 Tdp1-/-;hTDP1 cells + 20 nM CPT, ATP luminescence, 48 h | Potency, µM (doses to about 46.2 µM), for the others: top-dose activity change, negative = growth inhibition, usual class: inhibitors | 420,000 compounds, 12% hits; further: potency means the concentration at half of the fitted maximal effect; nearly all actives have a fitted effect of over 55% in size
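Chicken DT40 Tdp1-/- cells stably complemented with human TDP1 were seeded at 400 cells/well in medium containing 20 nM camptothecin, exposed to pin-transferred compounds, and grown at 37 °C for at least 48 hr. Viability was read as ATP luminescence.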
IL1B secr inh = blocks inflammasome-driven IL-1 beta release | THP-1 LPS/ATP IL-1B secretion, AlphaLISA, 16 h; hits give low values | activity change, % at 57.5 µM | 360,000 compounds, 4.7% hits | AID 743279; in the data active means activity change below about -50%; inconclusive means mostly about -30% to -49%
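THP-1 cells pretreated 1 hr with compounds (up to 57.5 uM final), then stimulated with LPS (250 ng/mL final) plus ATP (1.25 mM final); secreted IL-1B measured by AlphaLISA after 16 hr, decreased signal indicating inhibition.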
DT40 TDP1 no CPT = qHTS for Inhibitors of human tyrosyl-DNA phosphodiesterase 1 (TDP1): qHTS in cells in absence of CPT; DT40 Tdp1-/- hTDP1 cells, no CPT, ATP luminescence, 48 h; Potency, µM (titrated, usually from 46.2 µM), inactives show at the top dose activity change, negative = growth inhibition, actives largely listed as inhibitors; 420,000 compounds, 15% hits; AID 686978, 2013; further: potency means the concentration at half of the fitted maximal effect; nearly all actives have a fitted effect of over 55% in size
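Stably hTDP1-transfected Tdp1-null chicken DT40 cells were treated with library compounds minus camptothecin and grown for at least 48 hr at 37 °C, after which cellular ATP was quantified by luminescence.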
LDHA inh = blocks human lactate dehydrogenase A; P00338; purified LDHA, NADH/diaphorase-resazurin fluorescence; hits give low values; activity change, % (values are at about 110 or 230 µM); 480,000 compounds, 0.15% hits; in the data active means activity change below about -30%; inconclusive means mostly about -25% to -30%;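 further: plate controls were DMSO wells for no effect and wells without enzyme for full effect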
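Resorufin fluorescence (ex540/em590), read at 0 and 20 min after diaphorase/resazurin addition, reports the NADH left after a 5 min room-temperature reaction of 2 nM human LDH5 with 0.06 mM NADH and 0.2 mM pyruvate.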
RORg inh = inhibitors of mouse ROR gamma transcriptional activity. P51450. Drosophila S2 Gal4-RORgamma UAS-luciferase reporter, 20 h. Potency, µM (doses to about 53.6 µM), inactives show at the highest dose activity change, negative = inhibition, most hits filed as inhibitors. 310,000 compounds, 5.4% hits; further: potency means the concentration at half of the fitted maximal effect; nearly all actives have a fitted effect of over 60% in size
Target sequence (P51450 whole entry, looked up, the tested form may be a part): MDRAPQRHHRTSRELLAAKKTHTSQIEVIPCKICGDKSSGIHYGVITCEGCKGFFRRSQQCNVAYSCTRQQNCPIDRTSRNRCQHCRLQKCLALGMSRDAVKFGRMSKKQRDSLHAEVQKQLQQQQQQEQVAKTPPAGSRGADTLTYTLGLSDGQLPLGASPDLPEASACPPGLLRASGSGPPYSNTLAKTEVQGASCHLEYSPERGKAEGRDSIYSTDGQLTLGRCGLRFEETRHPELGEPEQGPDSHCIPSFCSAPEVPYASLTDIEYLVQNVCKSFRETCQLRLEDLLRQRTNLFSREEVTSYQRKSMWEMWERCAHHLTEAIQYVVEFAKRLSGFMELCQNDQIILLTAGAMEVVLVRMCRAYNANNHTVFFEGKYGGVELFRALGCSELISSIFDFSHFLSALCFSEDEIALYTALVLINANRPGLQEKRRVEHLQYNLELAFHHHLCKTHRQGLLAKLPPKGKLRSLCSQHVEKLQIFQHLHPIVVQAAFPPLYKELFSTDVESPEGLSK
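A Gal4/UAS one-hybrid system in insect cells: metallothionein-promoter Gal4–ROR gamma fusion plus Photinus luciferase reporter. Copper sulfate 700 uM final, 20 hr ambient incubation, luminescent detection after 10 min with reagent.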
The depositor's hits bear a star; u = inconclusive; x = no result given. An excerpt weighted towards active compounds, which were near 18% of everything screened. Unless noted, the call rests on the fitted dose curve; in most records, active means well fitted curve in the direction sought with a large enough effect; inconclusive means small, poorly fitted or top-dose-only effect, or another doubt; inactive means no such curve, though single readings can be large; an effect the other way counts as inactive or inconclusive. Unless noted, on the % scale 0 is the no-effect control and ±100 the full control effect.

SMILES | VP16 counter | TDP1 cell CPT | IL1B secr inh | DT40 TDP1 no CPT | LDHA inh | RORg inh
O=C(C1CCCCN1S(=O)(=O)c1ccccc1)N1CCCCC1 (stereo unspecified) | -3% | u | 21 | 16µM* | -1 | -7%
Cc1ccc(C)n1N1C(=O)/C(=C\c2ccc(Cl)cc2)SC1=S | -3% | u | -91* | u | 1 | 40%
COc1ccc(N2CCN(CC(O)COc3ccc4c(c3)CCC4)CC2)cc1 (stereo unspecified) | -1% | 18µM* | u | 23µM* | 2 | -2%
CCN(CC)CCCNc1ncnc2ccccc12 | 3% | 5% | 22 | 1% | -2 | 1%
CC(OC(=O)CSc1ccc([N+](=O)[O-])cc1)C(=O)NCc1ccccc1 (stereo unspecified) | x | 21µM* | -22 | 16µM* | 3 | x
COc1ccc(NC(=O)C2Cc3c(-c4ccc(Cl)cc4)ccnc3O2)cc1OC (stereo unspecified) | x | u | -16 | 18µM* | -7 | x
O=C(C1COc2ccccc2O1)N1CCN(c2nc3c(F)cc(F)cc3s2)CC1 (stereo unspecified) | x | 21µM* | -23 | 15µM* | 3 | x
O=C(c1ccc(-c2ccccc2)cc1)N1CCCC1 | -8% | -2% | 1 | -28% | -7 | -16%
COc1ccccc1-c1nc2c3ccccc3nc(=S)n2[nH]1 | 1.3µM* | u | 0 | -30% | -2 | 0.35µM*
CCCCn1nc(C(=O)Nc2ccc(OC)c(OCCOC)c2)c2ccccc2c1=O | x | x | x | x | 4 | x
Cc1cccc(CN2C(=O)CN(S(C)(=O)=O)CC2(C)C(=O)NCc2ccc(F)cc2)c1 (stereo unspecified) | x | x | x | x | 1 | x
CCc1ccccc1NC(=S)N1CCN(c2ccccc2F)CC1 | u | -20% | 6 | u | -2 | 7.1µM*
Cc1ccc(NS(=O)(=O)c2ccc(-n3cccn3)cc2)c(C)c1 | -20% | 18µM* | 1 | u | -3 | 44%
CCc1ccc(S(=O)(=O)NC2CC(C)(C)NC(C)(C)C2)cc1 | -4% | -11% | -16 | -22% | -2 | 2µM*
Nc1nn2cc(-c3ccccc3)nc2c2ccccc12 | -13% | u | -100* | u | -2 | -22%
CC(=O)NCc1ccc(C(=O)CCl)s1 | 7.1µM* | 0.52µM* | -17 | 1.2µM* | 2 | 11µM*
COc1ccc(N(C(=O)C2CCCCC2)S(=O)(=O)c2cccc3cccnc23)cc1 | 0% | 15% | -52* | -24% | -6 | 2%
COC(=O)N/N=C\c1ccc(-c2cc(Cl)c(Cl)cc2Cl)o1 | u | u | 14 | -19% | -6 | u
COc1cc(-c2cc(C(=O)Nc3ccncc3)c3ccccc3n2)cc(OC)c1OC | x | 2.9µM* | -50* | 1.3µM* | -3 | x
COc1cccc(NC(=O)Nc2ccc(C(C)(C)C)cc2)c1 | -19% | u | -66* | 23µM* | 1 | u
Cc1nn(C)c(C)c1NC(=O)CSc1nc(C2CC2)nc2c1cnn2-c1ccccc1 | 3% | u | 41 | u | -2 | -1%
Cc1nc2c3ccccc3nc(SCC(=O)c3ccc(Cl)cc3)n2n1 | u | u | 2 | 18µM* | -10 | u
O=C(Nc1ncccc1O)c1ccc(Oc2ccccc2)cc1 | 14µM* | u | 16 | u | 5 | u
O=C(CCN1CCN(C(=O)c2ccccc2)CC1)c1ccc(Br)cc1 | u | 7.3µM* | -23 | 8.2µM* | -1 | -122%
O=C(CCCc1nc2ccccc2o1)NCc1ccccc1Cl | x | x | x | x | -9 | x
SMILES | VP16 counter | TDP1 cell CPT | IL1B secr inh | DT40 TDP1 no CPT | LDHA inh | RORg inh
Cc1oc(C(C)(C)C)cc1C(=O)N1CCN(c2ncccc2C(F)(F)F)CC1 | -6% | u | -6 | 23µM* | 0 | 30%
O=C(Cn1ncc2ccccc2c1=O)Nc1ncc(Cc2ccc(C(F)(F)F)cc2)s1 | x | x | x | x | 0 | x
COc1ccc(-c2nc(-c3ccccn3)nc(N3CCN(C)CC3)c2C#N)cc1 | -7% | -2% | u | 1% | -4 | 1.4µM*
CC[n+]1ccnc2ccccc21 | x | 2.2µM* | x | 2.8µM* | 7 | x
CCNC(=O)CC1SC(=Nc2ccc(Cl)cc2)N(CC)C1=O (stereo unspecified) | -9% | u | -1 | 21µM* | -8 | 24%
Cc1cc(S(=O)(=O)N2CCN=C2c2ccccc2)c(C)cc1Cl | -8% | -30% | 17 | u | 0 | 1.3µM*
COCCn1cnc2c1c(=O)n(CC(=O)Nc1ccccc1)c(=O)n2Cc1ccccc1 | x | x | x | x | 18 | x
COc1cc(CNC2CCCC2)cc(Cl)c1OCc1ccccc1Cl | -20% | 23µM* | -94* | 23µM* | 5 | -35%
CCOC(=O)c1cc2n(n1)CC(C)(C(=O)NC1CCC(C)CC1)N(CCc1cccs1)C2=O (stereo unspecified) | x | x | x | x | -9 | x
COc1ccc(-c2cc(C(=O)O)c3cc(C)cc(C)c3n2)cc1 | x | x | x | x | -7 | x
CC1(C(=O)NC2CCN(Cc3ccccc3)CC2)CCN1CCc1ccccc1 (stereo unspecified) | x | 29µM* | -5 | u | -7 | x
O=S(=O)(Nc1ccc(OC(F)F)cc1)c1ccc(-c2ccon2)s1 | -3% | 1% | 24 | u | -4 | 45%
O=C(COc1ccccc1F)Nc1ccc2nc(SCC(=O)N3CCc4ccccc43)sc2c1 | x | 7.3µM* | x | 5.2µM* | -1 | x
CC(Oc1cccc2ccccc12)C(=O)NC1(C#N)CCCCC1 (stereo unspecified) | x | x | x | x | 6 | x
